In the library only some 4.6% were active in any assay of this set; here they are far more common.
MARV entry inh: inhibitors of Marburg virus binding or cell entry | Marburg virus pseudotyped entry inhibition, cell reporter | Potency, µM (titrated, usually from 37.8 µM), for inactives: at the top dose activity change, negative = inhibition, most hits filed as inhibitors | actives 1.8% (n = 300,000) | AID 540276; calls by dose curve; tested in HEK293 cells
Vaccinia Venus: vaccinia inhibition (Venus reporter). Vaccinia virus Venus reporter expression, fluorescence. Potency, µM (series often up to 36.5 µM), without a hit: at the top dose activity change, negative = inhibition, hits mostly inhibitors. actives 0.46% (n = 330,000); calls by dose curve; tested in A549 cells; further: nearly all actives have a fitted effect of over 30% in size
LASV entry inh: inhibitors of Lassa virus binding or cell entry; AID 540256; Potency, µM (series often up to 37.9 µM), without a hit: at the top dose activity change, negative = inhibition, usual class: inhibitors; actives 1.2% (n = 300,000); Lassa virus pseudotype entry inhibition, cell reporter; calls by dose curve; tested in HEK293 cells; further: nearly all actives have a fitted effect of over 50% in size
HCV inhibitor: HCV inhibition; AID 651820; Potency, µM (series often up to 41.8 µM), for inactives: at the top dose activity change, negative = inhibition, actives largely listed as inhibitors; actives 3.4% (n = 340,000); Huh7.5.1 HCVcc-Cre infection, luciferase reporter, 44 h; active means well fitted inhibition curve with a large enough effect; inconclusive means small, poorly fitted or top-dose-only effect, or another doubt; inactive means no such curve, though single readings can be large or run the other way
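Luciferase read-out (15 sec integration) after a 15 min room-temperature substrate step quantifies HCVcc-Cre infection. Cells, 1,000 per well, had compound added 4 h post-plating, then virus at ~0.5 moi, and were cultured 44 h.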
Vaccinia mCherry: vaccinia inhibition (mCherry reporter); Vaccinia virus mCherry reporter infection, fluorescence; Potency, µM (titrated, usually from 36.5 µM), inactives show top-dose activity change, negative = inhibition, hits mostly inhibitors; actives 0.63% (n = 310,000); AID 720579; calls by dose curve; tested in A549 cells; further: nearly all actives have a fitted effect of over 35% in size
* hit, by the source's call; i = inactive; ? = inconclusive; . = no result given; ! = not confirmed by another sample; [ ] = another dose, or the depositor's remark. On the % scale 0 is the no-effect control and ±100 the full control effect; potency means the concentration at half of the fitted maximal effect.

SMILES	MARV entry inh	Vaccinia Venus	LASV entry inh	HCV inhibitor	Vaccinia mCherry
Cc1nn(C)c(C)c1NC(=O)CCl	2.7%[46.1 µM]	?	11.2µM*	6.1%	?
O=S(=O)(c1ccccc1)c1nc(-c2ccccc2F)oc1N1CCOCC1	-13.3%[46.1 µM]	7.6%	25.3%[46.1 µM]	.	-3.1%
CCOc1ccc(NC(=O)c2oc3ccccc3c2NC(=O)Cc2cccs2)cc1	2.2%[46.1 µM]	-6.4%	0.2%[46.1 µM]	.	-5.9%
O=C1CCN(Cc2ccccc2)C=C1c1ccc(Br)cc1	.	-20.8%	.	10µM*	i
COc1cccc([C@H]2NC(=O)C[C@@H]3C[C@@H](C)[C@@H](c4cccc(OC)c4)N3C(=O)C=CC[C@@H]2C)c1	7.9%[14.2 µM]	.	?	.	.
Oc1ccc(Br)cc1-c1cc(-c2ccco2)[nH]n1	-18.9%	?	-1.8%	?	.
CCc1ccc2oc(C(=O)N(Cc3ccc(N(C)C)cc3)Cc3ccco3)c(C)c2c1	1.2%[46.1 µM]	-5.5%	?	.	-13.3%
CCOC(=O)c1c(C)[nH]c(C(=O)N2CCN(c3ccc(OC)cc3)CC2)c1C	?	-18.3%	7.94µM*	-21.6%	?
COc1ccc(-n2nc3c(N4CCC(C(=O)NCCc5ccccc5)CC4)nnc(C)c3c2C)cc1	.	?	-5.4%[46.1 µM]	.	?
N#Cc1c(-c2ccc3c(c2)OCO3)csc1N	5.8%	-28.5%	14.0%	8.91µM*	?
CCOC(=O)N1CCN(C(=O)CCl)CC1	?	3.16µM*	?	?	2.24µM*
Oc1ccc(Br)cc1/C=N/NC(=S)NCCc1ccccc1	?	-11.1%	-12.8%[46.1 µM]	10µM*	1µM*
COCCn1c(C)cc(C(=O)CSc2nc3ccccc3s2)c1C	?	-28.8%	?	10µM*	?
Cc1cc(CNC(=O)c2cc(-c3ccccc3)nc3ccccc23)nn1C	9.4%[46.1 µM]	-7.3%	-25.4%	-12.6%	-15.3%
Cc1ccc(Cn2c(SCC(=O)C(C)(C)C)nc3ccsc3c2=O)cc1	.	-8.1%	?	.	-8.8%
Cc1ccc(NC(=O)c2cnc(N3CCN(c4ccccn4)CC3)c3ccccc23)c(Br)c1	?	?	?	7.08µM*	?
O=C(C1=C[C@H](c2ccc3c(c2)OCO3)C[C@H](OCc2ccc(CO)cc2)O1)N1CCN(Cc2ccc3c(c2)OCO3)CC1	.	?	.	35.5µM*	?
CCN(CC)C(=O)[C@H]1C[C@H](CC(=O)NCc2cccc(C(F)(F)F)c2)C(=O)N2CCc3c([nH]c4cc(-c5ccco5)ccc34)[C@]12C	.	11.2µM*	.	?	11.2µM*
Cc1cc(C)nc(SCC(=O)c2ccc(O)c(O)c2)n1	.	-21.9%	.	-24.8%	?
Cc1cc(N/N=C/c2ccc([N+](=O)[O-])o2)nc2ccccc12	?	4.4%	0.8%	10µM*	?
COc1ccc(-n2nc3c(N4CCCC(C(=O)NCc5ccccc5C)C4)nnc(C)c3c2C)cc1 (stereo unspecified)	.	?	6.31µM*	.	?
CCCC(=O)NC(c1ccco1)c1cc(Cl)c2cccnc2c1O (stereo unspecified)	?	?	?	11.2µM*	?
COc1ccc([N+](=O)[O-])cc1NCc1ccccc1C	-8.9%	-18.2%	?	-68.3%	i
Cc1c(C(=O)Nc2ccc(Oc3ccccc3)cc2)sc2nc3n(c(=O)c12)CCC3	?	?	?	6.31µM*	.
C=CCn1c(COc2ccc3c(c2)CCCC3)nnc1SCC(=O)Nc1cccc(SC)c1	?	.	-12.3%	11.2µM*	.
SMILES	MARV entry inh	Vaccinia Venus	LASV entry inh	HCV inhibitor	Vaccinia mCherry
COc1ccc(-c2c(C)nn3c(N4CCC(C(=O)NCCN(C)C)CC4)cc(C)nc23)cc1OC	20.6µM*	.	1.0%	?	.
COc1ccc(OC)c(NC(=O)CSc2ncnc3c2cnn3-c2ccccc2Cl)c1	1.83µM*	.	?	0.891µM*	.
COC(=O)C1=C(C)N(Cc2ccccc2)C(=O)NC1c1cccc(F)c1 (stereo unspecified)	3.1%[14.2 µM]	.	.	.	.
Cc1ccc(CC(=O)Nc2ccncc2)cc1	.	.	.	12.6µM*	.
COc1ccc(-n2nc3c(N4CCC(C(=O)NCCc5ccccc5C)CC4)nnc(C)c3c2C)cc1	?	-22.8%	-14.5%[46.1 µM]	?	-0.6%
N#Cc1c(N)nc2c(c1-c1ccc3c(c1)OCO3)CCc1ccccc1-2	?	?	?	12.6µM*	?
COc1ccc(CCNC(=O)c2ccc3c(c2)N(Cc2ccc(F)cc2)C(=O)CS3)cc1OC	.	-11.8%	?	.	-12.3%
Cc1cccc(C)c1NC(=O)CN(C)C(=O)c1ccc(-c2cccc(C(F)(F)F)c2)o1	?	-10.3%	5.62µM*	?	-5.9%
CN(CC(=O)Nc1ccncc1)S(=O)(=O)c1ccc(Br)cc1	?	.	-15.0%	-1.9%	.
COc1ccccc1NC(=O)COC(=O)c1cc2ccccc2cc1O	.	.	.	6.5%	.
O=Cc1[nH]c2ccccc2c1N(C(=O)CCl)c1ccc([N+](=O)[O-])cc1	?	-4.0%	?	?	-25.5%
CCc1ccc(-c2cc(C)no2)cc1S(=O)(=O)N1CCCN(Cc2ccc(F)cc2)C1	.	.	.	10µM*	.
COc1ccc(-n2c(/C=C/c3cc(OC)c(OC)cc3OC)nc3cc4ccccc4cc3c2=O)cc1Cl	.	-12.8%	14.2%[46.1 µM]	.	-12.3%
CCc1ccc(Nc2n[n+](-c3ccccc3)c(-c3ccc(N(CC)CC)cc3)s2)cc1	.	11.2µM*	.	11.2µM*	?
CCN(CC)S(=O)(=O)c1cc(NC(=O)CNc2cccc(S(=O)(=O)N3CCCC3)c2)ccc1C	?	?	?	0.562µM*	-26.3%
Cc1ccc(NC(=O)C2CCC(CNS(=O)(=O)c3ccc4c(c3)CCCC(=O)N4)CC2)cc1F (stereo unspecified)	.	-13.5%	3.4%[46.1 µM]	.	-8.2%
COc1ccc(C2/C=C\CN(C(=O)CC(C)C)CC(=O)N2Cc2ccc(F)cc2)cc1 (stereo unspecified)	.	-9.9%	.	16.3%	-19.8%
O=C(COc1ccc(Br)cc1)N1CCN(Cc2c[nH]c3ccccc23)CC1	?	?	?	-11.6%	14.1µM*
O=C1c2ccccc2C(=O)c2c1cccc2N1CCOCC1	8.7%	-4.7%	-11.5%	22.4µM*	-18.9%
COc1ccc(C[C@@H]2C(=O)N[C@H](C)C(=O)N(C)[C@@H]3Cc4ccc(cc4)Oc4cc(ccc4O)C[C@H](C(=O)N[C@@H](C)C(=O)N[C@H](C)C(=O)N2C)N(C)C3=O)cc1	.	0.282µM*	.	.	158µM*
CC1(C)C[C@H](n2[nH]c(=O)c3c2NC(=O)CS[C@@H]3c2ccccc2)CCO1	13.9%	.	.	.	.
N/C(=C\c1ccccc1)c1ccncc1	.	15.2%	.	.	48.0%
CCn1cc(CN2CCC(C(=O)Nc3ccc(Oc4ccccc4)nc3)CC2)cn1	?	-23.6%	2.4%	?	-9.6%
CC1(C)CC(N2CCN(Cc3ccccc3)CC2)=CC(=[N+]2CCCCC2)C1	6.51µM*	-19.9%	?	?	i

High-throughput results as filed in PubChem BioAssay.
